Reference: PubChem BioAssay (Tox21)
Inconclusive results are not listed. Entries that show only a call come without a potency. Active and inactive are the calls of the source. Unless noted, calls come from the whole dose curve; as a rule, active = well fitted curve in the direction sought with a large enough effect in the repeat runs; inconclusive = weak or mixed curves; inactive = no such curve, though single readings can be large; an effect the other way counts as inactive or inconclusive.

Key:
[1] = qHTS assay to identify small molecule antagonists of the retinoid acid receptor (RAR) signaling pathway - cell viability counter screen (AID 1159551); note: nearly all actives have a fitted effect of over 35% in size
How it was run: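 Viability of C3RL4 cells is quantified from ATP by luminescence after 6 h treatment at 37 C with compounds and 1 uM retinol.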

[2] = qHTS assay to identify small molecule agonists of the retinoic acid receptor (RAR) signaling pathway (AID 1159553); note: potency is the fitted concentration of half-maximal effect
How it was run: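 Compounds dissolved in DMSO were pinned onto C3RL4 cells seeded the previous day, and plates were held 6 hr at 37 C. RARE-driven luciferase output was then read by luminescence.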

[3] = qHTS assay to identify small molecule antagonists of the estrogen related receptor (ERR) signaling pathway from Tox21 library - cell viability counter screen (AID 1224834); note: nearly all actives have a fitted effect of over 30% in size; note: potency is the fitted concentration of half-maximal effect
How it was run: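 In this quantitative HTS format, ERR cells receive compounds in DMSO and are incubated for 17.5 h at 37 C. Live-cell protease activity is then detected with CellTiter-Fluor.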

[4] = qHTS assay to identify small molecule antagonists of the estrogen related receptor (ERR) signaling pathway - cell viability counter screen (AID 1224818);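 note: series mostly up to about 46 µM; viability measured after 17.5 h of compound exposure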
How it was run: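 Cytotoxicity check run alongside the ERR antagonist screen: cells exposed to test compounds 17.5 h at 37 C, viability taken as CellTiter-Fluor fluorescence intensity.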

[5] = qHTS assay to identify small molecule antagonists of the estrogen related receptor (ERR) signaling pathway (AID 1224819;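 note: luminescence from an ERR-driven luciferase reporter measured with One-Glo reagent; series mostly up to about 46 µM; nearly all actives have a fitted effect of over 50% in size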)
How it was run: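 ERR reporter cells were plated at 2,000 cells/well and left 6 h at 37 C/5% CO2 before pin-tool transfer of compounds in DMSO. After 18 h at 37 C, One-Glo was added and luminescence was read 30 min later at room temperature.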

[6] = qHTS assay to identify small molecule agonists of the estrogen related receptor (ERR) signaling pathway (AID 1224820)
How it was run: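 Following a 6 h settling period, 2,000 ERR cells per well receive DMSO-dissolved compounds by pin tool and incubate 18 h at 37 C; agonist activity is scored from One-Glo luminescence read 30 min post-addition.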

[7] = qHTS assay to identify small molecule agonists of the estrogen related receptor signaling pathway with the pleiotropic PPARgamma coactivator (PGC) (AID 1224823)
How it was run: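 In this quantitative high-throughput screen, an 18 h, 37 C treatment of PGC/ERR cells with compounds in DMSO preceded a One-Glo luminescence read taken after 30 min at room temperature.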

[8] = qHTS assay to identify small molecule antagonists of the retinoic acid receptor (RAR) signaling pathway (AID 1159552; note: nearly all actives have a fitted effect of over 50% in size)
How it was run: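 Luminescence from a RARE luciferase reporter in C3RL4 cells served as read-out. Cells received compounds together with 1 uM final retinol and incubated 6 hr at 37 C before detection reagent was added for 30 min at room temperature.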

[9] = test system: estrogen-related receptor alpha (ERRalpha) with PGC-1alpha coactivator, human; assay: qHTS assay to identify small molecule antagonists of the estrogen related receptor signaling pathway with the pleiotropic PPARgamma coactivator (PGC) (AID 1224821; calls by dose curve;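 note: series mostly up to about 46 µM; lower luminescence signal means antagonism of PGC/ERR signalling; nearly all actives have a fitted effect of over 50% in size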)
How it was run: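 Screening used NTP's PGC/ERR cells, dosed via pin tool with compound in DMSO alongside positive and negative controls. After 18 h at 37 C, One-Glo reagent sat 30 min at room temperature before luminescence detection.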

[10] = qHTS assay to identify small molecule antagonists of the estrogen related receptor signaling pathway with the pleiotropic PPARgamma coactivator (PGC) cell viability counter screen (AID 1224822;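 note: series mostly up to about 46 µM; viability read after 17.5 h compound exposure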)
How it was run: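 Viable cell signal (CellTiter-Fluor, 30 min, 37 C/5% CO2) was measured in PGC/ERR cells after a 17.5 h compound incubation.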

COC(=O)CC#N
Potency [1]: inactive
Potency [2]: inactive
Potency [3]: inactive

Brc1ccccc1-c1ccccc1
Potency [1]: inactive
Potency [2]: inactive
Potency [4]: inactive
Potency [5]: inactive
outcome [6]: inactive
outcome [7]: inactive
Potency [3]: inactive

Nc1cc(Cl)c([N+](=O)[O-])cc1O
Potency [1]: inactive
Potency [2]: inactive
Potency [3]: 54 µM (active)

COC(=O)CC(C)CCC=C(C)C (stereo unspecified)
Potency [1]: inactive
Potency [8]: inactive
Potency [3]: inactive

C=CC(=O)OCCC#N
Potency [1]: inactive
Potency [2]: inactive
Potency [3]: inactive

CCCCCCC(C)Nc1ccc(Nc2ccccc2)cc1 (stereo unspecified)
Potency [1]: inactive
Potency [2]: inactive

CCN(CC)CCNc1ccc(CO)c2sc3ccccc3c(=O)c12
Potency [1]: inactive
Potency [2]: inactive
Potency [3]: 13.3 µM (active)

COc1ccccc1OCCNCC(O)COc1cccc2[nH]c3ccccc3c12 (stereo unspecified)
Potency [1]: inactive
Potency [2]: inactive
outcome [6]: inactive
outcome [9]: inactive
outcome [7]: inactive
Potency [3]: 23.7 µM (active)

ClC/C=C\CCl
Potency [1]: inactive
Potency [2]: inactive

CCOC(/C=C(\C)CCC=C(C)C)OCC
Potency [1]: inactive
Potency [8]: inactive
Potency [3]: inactive

CCOC(=O)CC(C)O (stereo unspecified)
Potency [1]: inactive
Potency [8]: inactive
Potency [3]: inactive

Cn1cnc2ncnc(N)c21
Potency [1]: inactive
Potency [2]: inactive
Potency [3]: inactive

COc1cc(C=C2CCC/C(=C\c3ccc(O)c(OC)c3)C2=O)ccc1O
Potency [1]: inactive
Potency [2]: 13.3 µM (active)
Potency [3]: 13.3 µM (active)

C#CC(O)CCC (stereo unspecified)
Potency [1]: inactive
Potency [8]: inactive
Potency [3]: inactive

Cc1nc(Nc2ncc(C(=O)Nc3c(C)cccc3Cl)s2)cc(N2CCN(CCO)CC2)n1
Potency [1]: inactive
Potency [2]: inactive
Potency [3]: 13.3 µM (active)

[O]=[Zr]
Potency [1]: inactive
Potency [2]: inactive
Potency [3]: inactive

S=P(N1CC1)(N1CC1)N1CC1
Potency [1]: inactive
Potency [2]: inactive
Potency [4]: inactive
Potency [5]: inactive
outcome [6]: inactive
outcome [9]: inactive
Potency [10]: inactive
outcome [7]: inactive

C/C=C/C(=O)C1=C(C)CCCC1(C)C
Potency [1]: inactive
Potency [8]: inactive
Potency [3]: inactive

c1ccc2c(c1)CCC2
Potency [1]: inactive
Potency [8]: inactive
Potency [3]: inactive

CC(C)(C)C1=CC(=O)C=C(C(C)(C)C)C1=O
Potency [1]: inactive
Potency [2]: inactive
Potency [3]: inactive

Oc1c(Br)cc(Br)c2cccnc12
Potency [1]: inactive
Potency [2]: inactive
Potency [3]: 23.7 µM (active)

CCN(CC)c1cccc(C)c1
Potency [1]: inactive
Potency [8]: inactive
Potency [3]: inactive

CCOCN(C(=O)CS(=O)(=O)O)c1c(C)cccc1CC
Potency [1]: inactive
Potency [8]: inactive
Potency [3]: inactive

COC(=O)C1=C(C)NC(C)=C(C(=O)OCCCN2CCC(c3ccccc3)(c3ccccc3)CC2)C1c1cccc([N+](=O)[O-])c1 (stereo unspecified)
Potency [1]: inactive
Potency [2]: inactive
Potency [3]: 21.1 µM (active)

CO[Si](CCCNCCNCCN)(OC)OC
Potency [1]: inactive
Potency [8]: inactive
Potency [3]: inactive

O=CC1CC1
Potency [1]: inactive
Potency [8]: inactive
Potency [3]: inactive

C=C(C)C(=O)OCCC[Si](Cl)(Cl)Cl
Potency [1]: inactive
Potency [2]: inactive
Potency [3]: inactive

Cc1ccc(O)cn1
Potency [1]: inactive
Potency [8]: inactive
Potency [3]: inactive

CC(C)(c1cc(Br)c(O)c(Br)c1)c1cc(Br)c(O)c(Br)c1
Potency [1]: inactive
Potency [2]: inactive
Potency [3]: inactive

CC1CCCCN1CCCOC(=O)c1ccc(OC2CCCCC2)cc1 (stereo unspecified)
Potency [1]: inactive
Potency [2]: inactive

Cc1cn[nH]c1
Potency [1]: inactive
Potency [2]: inactive
Potency [4]: inactive
Potency [10]: inactive
Potency [3]: inactive

CCCCCCCC/C=C/CCCOC(C)=O
Potency [1]: inactive
Potency [8]: inactive
Potency [3]: inactive

CCCCCCS
Potency [1]: inactive
Potency [8]: inactive
Potency [3]: inactive

CC(C)N=C(N)/N=C(\N)Nc1ccc(Cl)cc1
Potency [1]: inactive
Potency [2]: inactive

CCc1c(C(=O)O)c(=O)cnn1-c1ccc(Cl)cc1
Potency [1]: inactive
Potency [3]: inactive

CN(C)CCOC(c1ccccc1)c1ccccc1 (tested in a mixture with another compound)
Potency [1]: inactive
Potency [3]: inactive

CN(C)CCCN1c2ccccc2CCc2ccccc21
Potency [1]: inactive
Potency [4]: inactive
Potency [10]: inactive

Cc1cccc(Br)c1
Potency [1]: inactive
Potency [3]: inactive

CCCCCCCCCCc1ccccc1
Potency [1]: inactive
Potency [3]: inactive

CCC1CCCCC1
Potency [1]: inactive
Potency [3]: inactive

Clc1ccccc1CN1CCc2sccc2C1
Potency [1]: inactive
Potency [3]: inactive

CCCCN(C)C
Potency [1]: inactive
Potency [3]: inactive

Cn1cccc1
Potency [1]: inactive
Potency [3]: inactive

Clc1ccc(C(Cn2ccnc2)OCc2c(Cl)cccc2Cl)c(Cl)c1 (stereo unspecified)
Potency [1]: inactive
Potency [3]: 29.8 µM (active)

O=C(O)CCCCCCC(=O)O
Potency [1]: inactive
Potency [3]: inactive

CC(CN(C)C)CN1c2ccccc2CCc2ccccc21 (stereo unspecified)
Potency [1]: inactive
Potency [4]: inactive
Potency [10]: inactive

CCC(=O)OCCc1ccccc1
Potency [1]: inactive
Potency [3]: inactive

CC(C)=C1CC[C@@H](C)CC1=O
Potency [1]: inactive
Potency [3]: inactive

CCCCCCCCCCCCCc1ccccc1
Potency [1]: inactive
Potency [3]: inactive

O=C(O)Cc1ccc(OCCNC[C@H](O)c2ccccc2)cc1
Potency [1]: inactive
Potency [3]: inactive
